In PubChem BioAssay (NCATS) one finds Potency data, which are given here for five molecules.

For assay [1], the target named is Aldehyde dehydrogenase, mitochondrial (Homo sapiens) (UniProt P05091). Nature of the assay: qHTS for Inhibitors of the Aldehyde Dehydrogenase Family (ALDH2) Confirmatory screens (AID 2061303; active = well fitted inhibition curve with a large enough effect; title and protocol of this record describe different tests; note: nearly all actives have a fitted effect of over 45% in size; note: potency is the fitted concentration of half-maximal effect). On the technique in general: Quantitative high-throughput screening tests each substance at several concentrations.
Assay [2] has the same target. In words: qHTS for Inhibitors of the Aldehyde Dehydrogenase Family (ALDH2) Primary screen (AID 2061308). Note: nearly all actives have a fitted effect of over 55% in size. Note: potency is the fitted concentration of half-maximal effect.
Assay [3] concerns the target Retinaldehyde dehydrogenase 3 (Homo sapiens) (UniProt P47895). In words: qHTS for Inhibitors of the Aldehyde Dehydrogenase Family (ALDH1A3) Confirmatory screens (AID 2061311). Note: nearly all actives have a fitted effect of over 60% in size. Note: potency is the fitted concentration of half-maximal effect.
Assay [4] concerns the target Retinal dehydrogenase 2 (Homo sapiens) (UniProt O94788). In words: qHTS for Inhibitors of the Aldehyde Dehydrogenase Family (ALDH1A2) Confirmation screens (AID 2061314). Note: nearly all actives have a fitted effect of over 65% in size. Note: potency is the fitted concentration of half-maximal effect.
The target in assay [5] is Aldehyde dehydrogenase 1A1 (Homo sapiens) (UniProt P00352). In words: qHTS for Inhibitors of the Aldehyde Dehydrogenase Family (ALDH1A1) Confirmatory screens (AID 2061316). Note: potency is the fitted concentration of half-maximal effect; nearly all actives have a fitted effect of over 65% in size.
In assay [6] the target is Retinaldehyde dehydrogenase 3 (Homo sapiens) (UniProt P47895). Nature of the assay: qHTS for Inhibitors of the Aldehyde Dehydrogenase Family (ALDH1A3) Primary screen (AID 2061315).

Inconclusive results are not listed. Calls of active or inactive are those of the source. Unless noted, calls come from the whole dose curve; as a rule, active = well fitted curve in the direction sought with a large enough effect; inconclusive = small, poorly fitted or top-dose-only effect, or another doubt; inactive = no such curve, though single readings can be large; an effect the other way counts as inactive or inconclusive.

`Cc1cc(C)nc(NC(=S)N2CCN(c3cccc4ccncc34)CC2)c1`: the Potency in assay [1] is 12.7 µM (active); in assay [2], 3.16 µM (active); in assay [3], 11.3 µM (active); in assay [4], 10.1 µM (active); in assay [5], 4 µM (active).
The matching figures for `COc1ccc([N+](=O)[O-])c(S(=O)(=O)c2ccccc2)n1`: 17.8 µM (active), 4.47 µM (active), 5.65 µM (active), 15.8 µM (active) and 2.01 µM (active).
For `CN(C)c1cccc(-c2csc(N3CCC(C(N)=O)CC3)n2)c1`, the Potency in assay [1] is 12.7 µM (active); in assay [3], 12.7 µM (active); in assay [5] it was 11.3 µM (active). Also, the Potency entry in assay [2] and in assay [6] was “inactive” in each case.
With `O=[S+]([O-])(NCC#CCSc1nnc(-c2cccc3ccccc23)o1)c1ccc(F)cc1`, the Potency entry in assay [1], in assay [2], in assay [4] and in assay [6] was “inactive” in each case.
As to `O=C(O)CN1C(=O)N/C(=C\c2cccn2-c2ccc(P(=O)(O)O)cc2)C1=O`, the Potency result in assay [1], in assay [2], in assay [3] and in assay [6] was “inactive” in each case. For the same molecule, the Potency in assay [5] is 7.98 µM (active).
